5 compounds from PubChem BioAssay (EPA / NIEHS) can be followed below.

Values joined by “and” are separate entries in the source; they are usually repeats but may differ in a detail not shown here. Equal entries are not always repeated. Active and inactive are the calls of the source. How the source made its calls: active means hit-call score of the fitted dose curve at least 0.9, where 1 is the maximum; inactive means score below 0.9.

Read-out in experiment [1]: Low-density lipoprotein receptor (LDLR), LDLR (gene 3949)
The experiment can be described thus: BSK_CASM3C_LDLR: BioMAP Diversity Plus: CASM3C Assay for Low-density lipoprotein receptor (LDLR) Biomarker Activity (AID 2283045).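 Further: LDLR protein level on the cell surface quantified by ELISA.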 As to conditions: primary human coronary artery smooth muscle cells; actives raise or lower the signal.

Read-out in experiment [2]: Monocyte Chemoattractant Protein-1 (MCP1), CCL2 (gene 6347)
The experiment can be described thus: BSK_CASM3C_MCP1: BioMAP Diversity Plus: CASM3C Assay for Monocyte Chemoattractant Protein-1 (MCP1) Biomarker Activity (AID 2283046).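 Further: MCP-1 level quantified by ELISA 24 h after dosing.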 As to conditions: primary human coronary artery smooth muscle cells; actives raise or lower the signal.

A short description of experiment [3]: BSK_CASM3C_Proliferation: Cell Proliferation Assessment in the BioMAP Diversity Plus: CASM3C Assay (AID 2283047).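 Further: sulforhodamine B total protein stain as relative cell number at 560 nm; sub-confluent cells exposed 48 h before staining; fitted both ways against DMSO so gain or loss of cell number.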 As to conditions: primary human coronary artery smooth muscle cells.
Read-out in experiment [4]: Monokine induced gamma interferon (MIG), CXCL9 (gene 4283)
The experiment can be described thus: BSK_CASM3C_MIG: BioMAP Diversity Plus: CASM3C Assay for Monokine induced gamma interferon (MIG) Biomarker Activity (AID 2283048).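 Further: MIG protein level measured by ELISA.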 As to conditions: primary human coronary artery smooth muscle cells; actives raise or lower the signal.

Read-out in experiment [5]: serum amyloid A (SAA), SAA1 (gene 6288)
The experiment can be described thus: BSK_CASM3C_SAA: BioMAP Diversity Plus: CASM3C Assay for serum amyloid A (SAA) Biomarker Activity (AID 2283049).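 Further: SAA protein level quantified by ELISA.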 As to conditions: primary human coronary artery smooth muscle cells; actives raise or lower the signal.

Read-out in experiment [6]: Thrombomodulin, THBD (gene 7056)
Nature of the experiment: BSK_CASM3C_Thrombomodulin: BioMAP Diversity Plus: CASM3C Assay for Thrombomodulin Biomarker Activity (AID 2283051).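 Further: thrombomodulin protein level measured by ELISA 24 h after dosing.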 As to conditions: primary human coronary artery smooth muscle cells; actives raise or lower the signal.

Read-out in experiment [7]: Tissue Factor, F3 (gene 2152)
The experiment can be described thus: BSK_CASM3C_TissueFactor: BioMAP Diversity Plus: CASM3C Assay for Tissue Factor Biomarker Activity (AID 2283052).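 Further: cell surface tissue factor protein level read by ELISA.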 As to conditions: primary human coronary artery smooth muscle cells; actives raise or lower the signal.

Read-out in experiment [8]: Interferon-gamma inducible Protein 10 (IP10), CXCL10 (gene 3627)
Nature of the experiment: BSK_hDFCGF_IP10: BioMAP Diversity Plus: hDFCGF Assay for Interferon-gamma inducible Protein 10 (IP10) Biomarker Activity (AID 2283053). As to conditions: primary human foreskin fibroblasts; actives raise or lower the signal. Summed up:
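IP-10 levels, quantified by ELISA, are taken from human foreskin fibroblast cultures 24 h after chemical treatment, with DMSO serving as negative control and baseline for bidirectional analysis.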

Read-out in experiment [9]: Urokinase-type plasminogen activator receptor (uPAR), PLAUR (gene 5329)
The experiment can be described thus: BSK_CASM3C_uPAR: BioMAP Diversity Plus: CASM3C Assay for Urokinase-type plasminogen activator receptor (uPAR) Biomarker Activity (AID 2283054).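 Further: cell-surface uPAR protein level quantified by ELISA.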 As to conditions: primary human coronary artery smooth muscle cells; actives raise or lower the signal.

Read-out in experiment [10]: Vascular cell adhesion molecule 1 (VCAM1), VCAM1 (gene 7412)
The experiment can be described thus: BSK_CASM3C_VCAM1: BioMAP Diversity Plus: CASM3C Assay for Vascular cell adhesion molecule 1 (VCAM1) Biomarker Activity (AID 2283055).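 Further: VCAM-1 protein level quantified by ELISA on the cells.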 As to conditions: primary human coronary artery smooth muscle cells; actives raise or lower the signal.

Read-out in experiment [11]: Collagen III, COL3A1 (gene 1281)
The experiment can be described thus: BSK_hDFCGF_CollagenIII: BioMAP Diversity Plus: hDFCGF Assay for Collagen III Biomarker Activity (AID 2283056). As to conditions: primary human foreskin fibroblasts; actives raise or lower the signal. Summed up: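 Human foreskin fibroblast primary cultures sampled 24 h after dosing; Collagen III quantified by ELISA. Signal fitted bidirectionally against DMSO baseline.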

Read-out in experiment [12]: Epidermal growth factor receptor (EGFR), EGFR (gene 1956)
The experiment can be described thus: BSK_hDFCGF_EGFR: BioMAP Diversity Plus: hDFCGF Assay for Epidermal growth factor receptor (EGFR) Biomarker Activity (AID 2283057). As to conditions: primary human foreskin fibroblasts; actives raise or lower the signal. Summed up:
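Measured by ELISA: EGFR levels on primary human foreskin fibroblasts 24 h after chemical treatment, analysed relative to DMSO with bidirectional fitting.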

Read-out in experiment [13]: Interleukin-8 (IL8), CXCL8 (gene 3576)
Nature of the experiment: BSK_hDFCGF_IL8: BioMAP Diversity Plus: hDFCGF Assay for Interleukin-8 (IL8) Biomarker Activity (AID 2283058). As to conditions: primary human foreskin fibroblasts; actives raise or lower the signal. Summed up: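 Primary human foreskin fibroblasts (hDFCGF system) dosed with chemical; IL-8 measured by ELISA 24 hours later. Bidirectional curve fitting relative to DMSO baseline; cytotoxicity tracked in parallel cultures by SRB total protein staining.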

Experiment [14] can be described thus: BSK_hDFCGF_Proliferation: Cell Proliferation Assessment in the BioMAP Diversity Plus: hDFCGF Assay (AID 2283059).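 Further: curves fitted for both rise and fall of signal versus DMSO baseline.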 As to conditions: primary human foreskin fibroblasts. Summed up: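 Total protein read at 560 nm after 0.1% SRB staining of TCA-fixed human skin fibroblasts, […]. Activity is fitted in both directions relative to DMSO as baseline.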

Read-out in experiment [15]: Macrophage colony-stimulating factor (MCSF), CSF1 (gene 1435)
The experiment can be described thus: BSK_hDFCGF_MCSF: BioMAP Diversity Plus: hDFCGF Assay for Macrophage colony-stimulating factor (MCSF) Biomarker Activity (AID 2283060). As to conditions: primary human foreskin fibroblasts; actives raise or lower the signal. Summed up: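 Human foreskin fibroblast primary cultures; M-CSF measured by ELISA 24 hours after chemical dosing. Bidirectional fitting relative to DMSO, with overt cytotoxicity tracked by parallel SRB total-protein staining (0.1% SRB, 10% TCA fixation, 560 nm).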

A short description of experiment [16]: BSK_hDFCGF_SRB: Viability Assessment in the BioMAP Diversity Plus: hDFCGF Assay (AID 2283061).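 Further: cells exposed to compound for 24 h before the read.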 As to conditions: primary human foreskin fibroblasts. Summed up:
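Human foreskin fibroblasts in 96-well plates were treated 24 h. Total protein was measured by 0.1% SRB staining after 10% TCA fixation, read at 560 nm. Data were fitted bidirectionally against DMSO.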

Read-out in experiment [17]: TIMP metallopeptidase inhibitor 1 (TIMP1), TIMP1 (gene 7076)
Nature of the experiment: BSK_hDFCGF_TIMP1: BioMAP Diversity Plus: hDFCGF Assay for TIMP metallopeptidase inhibitor 1 (TIMP1) Biomarker Activity (AID 2283062). As to conditions: primary human foreskin fibroblasts; actives raise or lower the signal. Summed up: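 Human foreskin fibroblast primary cultures dosed for 24 h; secreted/surface TIMP-1 quantified by ELISA. Bidirectional curve fitting against DMSO baseline; cytotoxicity tracked in parallel cultures by SRB total-protein staining.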

Read-out in experiment [18]: Matrix Metallopeptidase 1 (MMP1), MMP1 (gene 4312)
Nature of the experiment: BSK_hDFCGF_MMP1: BioMAP Diversity Plus: hDFCGF Assay for Matrix Metallopeptidase 1 (MMP1) Biomarker Activity (AID 2283064). As to conditions: primary human foreskin fibroblasts; actives raise or lower the signal. Summed up:
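hDFCGF primary fibroblasts (human foreskin); chemical added; 24 h; MMP1 by ELISA; bidirectional fit vs DMSO.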

Read-out in experiment [19]: Vascular cell adhesion molecule 1 (VCAM1), VCAM1 (gene 7412)
Nature of the experiment: BSK_hDFCGF_VCAM1: BioMAP Diversity Plus: hDFCGF Assay for Vascular cell adhesion molecule 1 (VCAM1) Biomarker Activity (AID 2283065).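 On AC50: VCAM-1 protein level quantified by ELISA after 24 h chemical exposure.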 As to conditions: primary human foreskin fibroblasts; actives raise or lower the signal. Summed up: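 Human foreskin fibroblast primary cells dosed with chemical, VCAM-1 measured by ELISA at 24 h. Bidirectional curve fitting relative to DMSO as negative control/baseline.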

Read-out in experiment [20]: Intercellular Adhesion Molecule 1 (ICAM1), ICAM1 (gene 3383)
Nature of the experiment: BSK_KF3CT_ICAM1: BioMAP Diversity Plus: KF3CT Assay for Intercellular Adhesion Molecule 1 (ICAM1) Biomarker Activity (AID 2283067). As to conditions: primary human keratinocytes with fibroblasts; actives raise or lower the signal. Summed up: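 Human keratinocyte–foreskin fibroblast co-culture was treated for 24 h. Cell-surface ICAM-1 was quantified by ELISA, fitted bidirectionally relative to DMSO. Cytotoxicity was checked in parallel cultures by SRB total-protein staining.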

Take `C=CCN(CC=C)C(=O)C(Cl)Cl`: the result in experiment [1], in experiment [2], in [3], in experiment [4], in experiment [5] and in [6] was inactive. Also, the result in experiment [7], in experiment [8], in [9], in [10], in [11] and in experiment [12] was inactive. The outcome in [13], in experiment [14], in experiment [15], in experiment [16], in [17] and in experiment [18] was inactive. The outcome in experiment [19] and in [20] was inactive.

As for `CCCOC(=O)c1ccccc1C(=O)OCCC`, the outcome in experiment [1], in experiment [2], in experiment [3], in [4], in [5] and in [6] was inactive. For the same compound, the result in experiment [7], in [8], in experiment [10], in [11], in [12] and in [13] was inactive. The result in experiment [14], in [15], in experiment [16], in [17], in [18] and in experiment [19] was inactive. Moreover, in [20], the result was inactive. Besides, the AC50 in [9] is 5.19 µM (active).

Take `N#CCCCCC#N`: the outcome in [1], in experiment [2], in experiment [3], in [4], in [5] and in experiment [6] was inactive. The result in experiment [7], in experiment [8], in experiment [9], in experiment [10], in [11] and in experiment [12] was inactive. Besides, the outcome in experiment [13], in experiment [14], in experiment [15], in experiment [16], in experiment [17] and in [18] was inactive. In addition, the outcome in experiment [19] and in [20] was inactive.

As to `Oc1ccc(C2(c3ccc(O)cc3)c3ccccc3-c3ccccc32)cc1`, the AC50 in experiment [1] was 29.5 µM (active) and 28.9 µM (active); in [2], 20 µM (active); in experiment [3], 32.4 µM (active) and 32.9 µM (active); in experiment [4], 914 nM (active) and 799 nM (active); in experiment [5] it was 20 µM (active); in experiment [6], 1.93 µM (active) and 20 µM (active). In addition, the concentration at half-maximal activity (AC50) in experiment [7] is 178 nM (active) and 3.97 µM (active); in experiment [8], 2.87 µM (active) and 2.53 µM (active); in experiment [9], 20 µM (active) and 25.7 µM (active); in experiment [10], 3.97 µM (active); in [11] it was 2.68 µM (active) and 2.27 µM (active); in [13] it was 6.24 µM (active) and 5.65 µM (active). Moreover, the AC50 is 1.12 µM (active) and 927 nM (active) in experiment [14]; 2.26 µM (active) and 2.51 µM (active) in [15]; 1.47 µM (active) and 1.56 µM (active) in [17]; 3.97 µM (active) and 2.03 µM (active) in experiment [18]; 1.61 µM (active) and 1.41 µM (active) in experiment [19]; 11.9 µM (active) and 10.4 µM (active) in experiment [20]. The result in experiment [12] and in experiment [16] was inactive.

As for `O=[N+]([O-])c1ccc(Cl)cc1`, the outcome in experiment [1], in experiment [2], in experiment [3], in [4], in experiment [5] and in experiment [6] was inactive. Besides, the outcome in experiment [7], in experiment [8], in experiment [9], in [10], in experiment [11] and in experiment [12] was inactive. Besides, the outcome in experiment [13], in experiment [14], in experiment [15], in experiment [16], in [17] and in experiment [18] was inactive. The outcome in [19] and in [20] was inactive.
